# Reference: the supplement of paper PMC8728848
# This is one part of a sample in which the strongest signals are shown more often than they occur.
# Experiments:
# Assay in all cases: glycan array binding signal (z-score within array); higher = stronger binding
# Details in all cases: glycan notation: IUPAC condensed, linker removed
# [1] = target: Man(a1-3)[Man(a1-6)]Man(a1-6)[Man(a1-3)]Man(b1-4)GlcNAc(b1-4)GlcNAc
# Method in brief: (§1)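 The binding signal is a Z-score computed within each array and averaged over linkers. Arrays of the same protein sequence at different concentrations or buffers were also averaged together. Data originate from 3228 arrays in the Consortium for Functional Glycomics database, kept only where the protein sequence was available.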
# [2] = target: Neu5Ac(a2-3)Gal(b1-3)GlcNAc(b1-3)GalNAc
# Method in brief: as §1
# [3] = target: Neu5Ac(a2-3)Gal(b1-4)GlcNAc(b1-2)Man(a1-3)[Neu5Ac(a2-3)Gal(b1-4)GlcNAc(b1-2)Man(a1-6)]Man(b1-4)GlcNAc(b1-4)GlcNAc
# Method in brief: as §1
# [4] = target: Neu5Ac(a2-3)Gal(b1-4)GlcNAc(b1-2)Man(a1-3)[Neu5Ac(a2-3)Gal(b1-4)GlcNAc(b1-2)Man(a1-6)]Man(b1-4)GlcNAc(b1-4)[Fuc(a1-6)]GlcNAc
# Method in brief: as §1
# [5] = target: Neu5Ac(a2-3)Gal(b1-4)GlcNAc(b1-3)Gal(b1-4)GlcNAc(b1-2)Man(a1-3)[Neu5Ac(a2-3)Gal(b1-4)GlcNAc(b1-3)Gal(b1-4)GlcNAc(b1-2)Man(a1-6)]Man(b1-4)GlcNAc(b1-4)GlcNAc
# Method in brief: as §1
# [6] = target: Neu5Ac(a2-3)Gal(b1-4)GlcNAc(b1-3)Gal(b1-4)GlcNAc(b1-3)GalNAc
# Method in brief: as §1
# [7] = target: Neu5Ac(a2-3)Gal(b1-4)GlcNAc(b1-3)[Neu5Ac(a2-3)Gal(b1-4)GlcNAc(b1-6)]GalNAc
# Method in brief: as §1
# [8] = target: Neu5Ac(a2-3)Gal(b1-4)[Fuc(a1-3)]GlcNAc(b1-3)Gal(b1-4)GlcNAc
# Method in brief: as §1
# [9] = target: Neu5Ac(a2-3)Gal(b1-4)[Fuc(a1-3)]GlcNAc(b1-3)GalNAc
# Method in brief: as §1
# [10] = target: Neu5Ac(a2-3)[GalNAc(b1-4)]Gal(b1-4)GlcNAc
# Method in brief: as §1
# [11] = target: Neu5Ac(a2-6)Gal(b1-4)GlcNAc(b1-2)Man(a1-3)Man(b1-4)GlcNAc(b1-4)GlcNAc
# Method in brief: as §1
# [12] = target: Neu5Ac(a2-6)Gal(b1-4)GlcNAc(b1-2)Man(a1-3)[Man(a1-6)]Man(b1-4)GlcNAc(b1-4)GlcNAc
# Method in brief: as §1
# [13] = target: Neu5Ac(a2-6)Gal(b1-4)GlcNAc(b1-2)Man(a1-3)[Neu5Ac(a2-3)Gal(b1-4)GlcNAc(b1-2)Man(a1-6)]Man(b1-4)GlcNAc(b1-4)GlcNAc
# Method in brief: as §1
# [14] = target: Neu5Ac(a2-6)Gal(b1-4)GlcNAc(b1-2)Man(a1-3)[Neu5Ac(a2-6)Gal(b1-4)GlcNAc(b1-2)Man(a1-6)]Man(b1-4)GlcNAc(b1-4)[Fuc(a1-6)]GlcNAc
# Method in brief: as §1
# [15] = target: Neu5Ac(a2-6)Gal(b1-4)GlcNAc(b1-2)Man(a1-6)Man(b1-4)GlcNAc(b1-4)GlcNAc
# Method in brief: as §1
# [16] = target: Neu5Ac(a2-6)Gal(b1-4)GlcNAc(b1-2)Man(a1-6)[Gal(b1-4)GlcNAc(b1-2)Man(a1-3)]Man(b1-4)GlcNAc(b1-4)GlcNAc
# Method in brief: as §1
# [17] = target: Neu5Ac(a2-6)Gal(b1-4)GlcNAc(b1-2)Man(a1-6)[GlcNAc(b1-2)Man(a1-3)]Man(b1-4)GlcNAc(b1-4)GlcNAc
# Method in brief: as §1
# [18] = target: Neu5Ac(a2-6)Gal(b1-4)GlcNAc(b1-2)Man(a1-6)[Man(a1-3)]Man(b1-4)GlcNAc(b1-4)GlcNAc
# Method in brief: as §1
# [19] = target: Neu5Ac(a2-6)Gal(b1-4)GlcNAc(b1-3)Gal(b1-4)GlcNAc(b1-3)[Neu5Ac(a2-6)Gal(b1-4)GlcNAc(b1-3)Gal(b1-4)GlcNAc(b1-6)]GalNAc
# Method in brief: as §1
# [20] = target: Neu5Ac(a2-6)Gal(b1-4)GlcNAc(b1-3)Gal(b1-4)[Fuc(a1-3)]GlcNAc(b1-3)Gal(b1-4)[Fuc(a1-3)]GlcNAc
# Method in brief: as §1
# [21] = target: Neu5Ac(a2-6)Gal(b1-4)GlcNAc(b1-3)[Neu5Ac(a2-6)Gal(b1-4)GlcNAc(b1-6)]GalNAc
# Method in brief: as §1
# [22] = target: Neu5Ac(a2-6)Gal(b1-4)GlcNAc(b1-6)GalNAc
# Method in brief: as §1
# [23] = target: Neu5Ac(a2-6)GlcNAc(b1-4)GlcNAc(b1-4)GlcNAc
# Method in brief: as §1
# [24] = target: Neu5Ac(a2-8)Neu5Ac(a2-3)[Gal(b1-3)GalNAc(b1-4)]Gal(b1-4)Glc
# Method in brief: as §1
# [25] = target: Neu5Gc(a2-3)Gal(b1-4)GlcNAc(b1-3)Gal(b1-4)GlcNAc(b1-2)Man(a1-3)[Neu5Gc(a2-3)Gal(b1-4)GlcNAc(b1-3)Gal(b1-4)GlcNAc(b1-2)Man(a1-6)]Man(b1-4)GlcNAc(b1-4)GlcNAc
# Method in brief: as §1
binder,measurement,setting,value
SialidaseA (Arthrobacter ureafaciens) (protein) MRSNSTSAPSLVRRAATGVLTCAVSIGLLAGLGLPAQAAPTPPNSPTLPPGSFSETNLAADRTAANFFYRIPALTYLGNDVVLAAWDGRPGSAADAPNPNSIVQRRSTDGGKTWGPVQVIAAGHVADASGPRYGYSDPSYIYDAEANKVFAFFVYSKDQGFGGSQFGNDDADRNVISSAVIESSDAGVTWSQPRLITSVTKPGTSKTNPAAGDVRSNFASSGEGIQLKYGPHKGRLIQQYAGDVRQADGSNKIQAYSVYSDDHGVTWHKGANVGDRMDENKTVELSDGRVLLNSRDNANRGYRKVAVSTDGGATYGPVSQDTELPDPANNGAIARMFPNAAQGSADAKKLIFTNANSKTGRENVSARVSCDDGETWPGVRTIRSGFSAYSTVTRLADGKFGVLYEGNYTDNMPFATFDDAWLNYVCAPLAVPAVNIAPSATQEVPVTVTNQEATTLSGATATVYTPSGWSATTVPVPDVAPGASVTVTVALTAPADASGPRSLNAAFTTADGRVSQFTFTATTPVAPQVGLTITGSAPARDVAANPYQAGDVLGYTLNVKSTANVAANSVPLTGTFDSGFLPPAAPNCRYNNLAAGASYNCTTAKHTITAADMERGYFVPEATFSITSTTTPSLTKTVQFTGAAVALRDGLISADISGARTDVGRDLATRPYAAGELVPYAFTVKNTSPFVEQVVPTAGNFSPFLPAGAGNCRYLSLPAGQSYECATPRHAVTAEEVEQGFFVPDTTWEVSAAGQSTRTYRINGGEVDLLVRDAALSATVVAEWKDADGDRFASAGDPVTFTYTVGNAGNVALTGLEAPDAGISLPFLAPGDTATATREHVLTAADVAGGSLAASAFEATARNGSKEVTATAEGQPLELKVQPAQPSKEPELTVQDLEDQTPPFDLGTAFKYRTGQKVSLAGLEYGQWYYVYLNKTGYRLGWMFPTTGDTVEFILPPEVRNGRDDVVVLDKDGRRVSFDRLQVTPKGEKI,glycan array binding signal (z-score),[1],-0.278
same,glycan array binding signal (z-score),[2],-0.321
same,glycan array binding signal (z-score),[3],-0.915
same,glycan array binding signal (z-score),[4],3.28
same,glycan array binding signal (z-score),[5],0.256
same,glycan array binding signal (z-score),[6],-0.013
same,glycan array binding signal (z-score),[7],1.16
same,glycan array binding signal (z-score),[8],2.56
same,glycan array binding signal (z-score),[9],1.91
same,glycan array binding signal (z-score),[10],0.486
same,glycan array binding signal (z-score),[11],3.4
same,glycan array binding signal (z-score),[12],3.4
same,glycan array binding signal (z-score),[13],2.86
same,glycan array binding signal (z-score),[14],3.44
same,glycan array binding signal (z-score),[15],3.28
same,glycan array binding signal (z-score),[16],3.95
same,glycan array binding signal (z-score),[17],3.32
same,glycan array binding signal (z-score),[18],3.29
same,glycan array binding signal (z-score),[19],3.49
same,glycan array binding signal (z-score),[20],3.65
same,glycan array binding signal (z-score),[21],3.9
same,glycan array binding signal (z-score),[22],-0.534
same,glycan array binding signal (z-score),[23],-0.274
same,glycan array binding signal (z-score),[24],-0.131
same,glycan array binding signal (z-score),[25],1.3
